In the supplement of paper PMC8728848:
This is one part of a sample in which the strongest signals are shown more often than they occur.

Experiments:
Experiment in all cases: glycan array binding signal (z-score within array); higher = stronger binding
Settings in all cases: glycan notation: IUPAC condensed, linker removed
[1] = target: Neu5Ac(a2-3)Gal(b1-3)[Neu5Ac(a2-6)]GalNAc
Summary of the method: (§1)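 Columns mapping to the same glycan were averaged after glycan names were converted to IUPAC-condensed notation. The data come from 3228 arrays in the Consortium for Functional Glycomics database, limited to those with an available protein sequence. Binding is reported as a within-array Z-score averaged across arrays of one protein sequence and across linkers.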

[2] = target: Neu5Ac(a2-3)Gal(b1-4)[Fuc(a1-3)]GlcNAc(b1-6)[Neu5Ac(a2-3)Gal(b1-3)]GalNAc
Summary of the method: as §1

[3] = target: Neu5Ac(a2-3)GalNAc(b1-4)GlcNAc
Summary of the method: as §1

[4] = target: Neu5Ac(a2-6)Gal(b1-4)GlcNAc(b1-2)Man(a1-3)[Neu5Ac(a2-6)Gal(b1-4)GlcNAc(b1-2)Man(a1-6)]Man(b1-4)GlcNAc(b1-4)[Fuc(a1-6)]GlcNAc
Summary of the method: as §1

[5] = target: Neu5Ac(a2-6)Gal(b1-4)GlcNAc(b1-3)Gal(b1-4)GlcNAc
Summary of the method: as §1

[6] = target: Neu5Ac(a2-6)Gal(b1-4)GlcNAc(b1-6)GalNAc
Summary of the method: as §1

[7] = target: Neu5Ac(a2-6)Gal(b1-4)GlcNAc(b1-6)[Gal(b1-3)]GalNAc
Summary of the method: as §1

[8] = target: Neu5Gc(a2-3)Gal(b1-4)Glc
Summary of the method: as §1

[9] = target: Neu5Gc(a2-6)Gal(b1-4)GlcNAc
Summary of the method: as §1

[10] = target: Neu5Gc(a2-8)Neu5Gc(a2-3)Gal(b1-4)GlcNAc(b1-3)Gal(b1-4)GlcNAc
Summary of the method: as §1

B1: LSL-150 (Laetiporus sulphureus), Q7Z8V1 (protein)
chain: MTDIYIPPEGLYFRLLGFASRQVIFARNSPSPDVGLSPVNDQATDQYFSLIYGTGEHAGLYAIKSKATGKVLFSRRPAEPYVGQIDGDGRYPDNWFKIEPGKTYLSKYFRLVQPSTGTALVSRTHLQPYFWNHPQTEVFDDQYFTFLFEDHHHHHH
In the case of B1, the “glycan array binding signal (z-score)” value [1] is reported as -0.208, the “glycan array binding signal (z-score)” value [2] is reported as -0.203 and the “glycan array binding signal (z-score)” value [3] is reported as -0.213. For the same binder, the “glycan array binding signal (z-score)” value [4] was -0.208, the “glycan array binding signal (z-score)” value [5] was -0.079 and the “glycan array binding signal (z-score)” value [6] was -0.203. For the same binder, the “glycan array binding signal (z-score)” value [7] was -0.194, the “glycan array binding signal (z-score)” value [8] was -0.205 and the “glycan array binding signal (z-score)” value [9] was -0.206. For the same binder, the “glycan array binding signal (z-score)” value [10] was -0.196.
